Data: PubChem BioAssay AID1814 (Broad Institute, 2009)
Hit rate of the full screen: of about 300,000 compounds, about 22,000 (7.3%) were called active. Roughly 2% stayed inconclusive and do not appear here. The sample as a whole holds a higher share of actives than the screen did. Unmarked numbers belong to inactive results. No stated cut-off is given here; in the data, active means activity score below about -60%; inconclusive means mostly about -28% to -61%; inactive means positive scores.

test: Activators via SNCA 5'UTR binding, MLPCN (AID 1814); conditions: alpha-synuclein 5'UTR reporter, activators screen; stronger effect = lower value; tested at 7.5 µM

| SMILES | activity score |
| --- | --- |
| S=C(NCCc1ccccc1)N1CCCCC1 | -106% (active) |
| Cc1ccc(-c2csc(NC(=O)Cc3cccs3)n2)cc1C | -200% (active) |
| C=CCn1c(SCC(N)=O)nnc1-c1cc2c(s1)CCC(CC)C2 (stereo unspecified) | -137% (active) |
| Cc1cc(NC(=O)CSc2nc3c(cc2C#N)CCCCC3)no1 | -104% (active) |
| COC(=O)c1c(C)[nH]c(C(=O)/C=C/c2ccc(Cl)cc2)c1C | -131% (active) |
| CCOc1cc2[nH]c(=S)n(Cc3ccc(C(=O)N4CCN(C)CC4)cc3)c(=O)c2cc1OCC | 86.1% |
| CN(C)CCCN(C(=O)c1ccc(S(=O)(=O)N2CCCc3ccccc32)cc1)c1nc2ccc(F)cc2s1 | 74.2% |
| C/C(=N\Nc1ncc(Cl)cc1Cl)c1ccc(S(=O)(=O)NCc2ccco2)cc1 | -141% (active) |
| CCS(=O)(=O)C1=NSC2=NC(=O)/C(=C\c3cc(C)n(-c4cccc(OC)c4)c3C)C(=N)N21 | -130% (active) |
| Cc1cnc(NC(=O)c2ccc(Cl)nc2)s1 | -97.1% (active) |
| COc1cccc(OCC(=O)Nc2ccccc2C(N)=O)c1 | -126% (active) |
| Brc1ccc(-c2noc(-c3ccccc3)n2)o1 | -80.6% (active) |
| Cc1nn(-c2ccccc2)c(C)c1NC(=O)CCl | -101% (active) |
| Oc1ccc(-c2cccc(-c3ccc(O)cc3)c2)cc1 | -135% (active) |
| N#Cc1cccc(NC(=O)COC(=O)c2ccccc2C(=O)c2ccc(Cl)c([N+](=O)[O-])c2)c1 | -63.7% (active) |
| Cc1ccccc1Nc1nc(-c2cccnc2)cs1 | -179% (active) |
| Cc1cccc(NC(=O)c2nc(S(=O)(=O)Cc3ccccc3)ncc2Cl)c1 | 84.8% |
| CCOc1ccc(C(=O)Nc2cccc(SC)c2)cc1 | -168% (active) |
| CCOc1cccc2c1OC1(CCCCC1)N1N=C(c3cccnc3)CC21 (stereo unspecified) | -77% (active) |
| CCOC(=O)c1c(Cc2ccc(Cl)cc2)c[nH]c1C | -90.9% (active) |
| CCN(CC)S(=O)(=O)c1ccc(-c2cn3ccc(C)cc3n2)cc1 | -169% (active) |
| CCOC(OCC)c1ccc(/C=C\c2nccc(N)n2)cc1 | -117% (active) |

| SMILES | activity score |
| --- | --- |
| COc1cc(Cl)ccc1OCc1cc(C(=O)N2CC[C@@H]3CCCC[C@H]3C2)no1 | -69% (active) |
| Cc1ccc(NC(=O)c2ccc(Oc3ncccn3)cc2)cc1 | -124% (active) |
| CC(=O)c1cc(C#N)c(SCC(=O)C(C)(C)C)nc1C | -148% (active) |
| O=C(Nc1ccc2nccnc2c1)c1ccco1 | -105% (active) |
| Cc1ccccc1OCC(=O)Nc1ccc2c(c1)ncn2C | -256% (active) |
| CCc1cc(C(N)=O)c(NC(=O)c2ccc(OC)cc2)s1 | -174% (active) |
| CSc1nccc(NC(=O)c2ccc(C(C)(C)C)cc2)n1 | -147% (active) |
| O=C(c1ccc(F)cc1)n1c(=S)nc2ccccn21 | -171% (active) |
| O=C(Nn1cnc2ccccc2c1=O)c1ccc(F)cc1Cl | -87.1% (active) |
| Cc1cc2nc(-c3ccc(NC(=O)c4cccnc4)cc3)oc2cc1C | -164% (active) |
| CCOc1ccc(C(=O)Nc2cc(OC)ccc2OC)cc1 | -88.9% (active) |
| Cc1ccoc1C(=O)Nc1cccc(Oc2ccccc2)c1 | -137% (active) |
| Cn1nnnc1SCC(=O)Nc1nc2ccccc2s1 | -151% (active) |
| Clc1ccc(Nc2nc(-c3cccs3)cs2)nc1 | -244% (active) |
| COC(=O)c1ccc(CSc2ccc3nnc(-c4ccccc4)n3n2)o1 | 53.7% |
| Cc1ccnc(NC(=O)c2ccc(NC(=O)c3ccco3)cc2)c1 | -164% (active) |
| c1ccc(CCN2CN=C(Nc3nc4ccccc4o3)NC2)cc1 | -174% (active) |
| O=C(c1ccc(Cl)cc1)N1N=C(c2ccccn2)CC1(O)C(F)(F)F (stereo unspecified) | 68.6% |
| Brc1ccc2c(c1)[C@H]1OCC[C@H]1[C@@H](c1cccs1)N2 | 72.2% |
| COc1ccc2cc(C(=O)NCC3CCCO3)[nH]c2c1 (stereo unspecified) | -90.6% (active) |
| O=C(Nc1cc(C(F)(F)F)ccc1Cl)c1cc2nc3c(c(C(F)(F)F)n2n1)CCCC3 | -243% (active) |
| Nc1nonc1-n1nnc(C(=O)N/N=C/c2cc(Br)ccc2O)c1CSC1=NCCS1 | 94.1% |

| SMILES | activity score |
| --- | --- |
| CCCC(=O)N=c1sc2cccc(F)c2n1C | -76.7% (active) |
| COC(=O)Cc1csc(/N=C/c2c(O)n(-c3cccc(C(F)(F)F)c3)c(=O)c3ccccc23)n1 | 81.8% |
| COc1ccccc1-c1cc(C(=O)N2CCCCC2)no1 | -93.5% (active) |
| C/C(=N\NS(=O)(=O)c1ccc(Cl)cc1)c1ccc(NC(=O)c2ccco2)cc1 | -87.4% (active) |
| Cc1nc(-c2ccccc2)sc1C(=O)/C=C/c1ccccc1 | -83.8% (active) |
| O=C(NCCc1ccccc1)Oc1ccc(Cl)cc1 | -107% (active) |
| O=C(NCCC1=CCCCC1)c1ccc(Cl)c([N+](=O)[O-])c1 | -108% (active) |
| O=C(NC1CCCC1)C(=O)c1c[nH]c2ccccc12 | -81.6% (active) |
| Cc1ccsc1C(=O)N/N=C/c1ccc([N+](=O)[O-])cc1 | -154% (active) |
| Cc1ccc(C(=O)NNC(=O)c2cccs2)cc1 | -65.9% (active) |
| COc1cc(NC(=O)c2ccc(-c3csc(C)n3)cc2)c(OC)cc1Cl | -64.4% (active) |
| CC(C)Cc1cc(C(=O)Nc2cc(Br)ccc2O)no1 | -135% (active) |
| Cc1ccsc1C(=O)OCC(=O)c1cc(C)n(CC2CCCO2)c1C (stereo unspecified) | 79.6% |
| CC(C)(C)c1ccc(/C=C/C(=O)Nc2ncccn2)cc1 | -155% (active) |
| O=C(N/N=C/C=C/c1ccco1)c1cccs1 | -86.4% (active) |
| Cc1ccc(C(=O)NC(=S)Nc2ccccc2C)cc1 | -122% (active) |
| COc1ccc(Nc2nc(-c3ccccc3)cs2)cc1 | -137% (active) |
| Cc1cccc(NC(=O)COc2ccc(Br)cc2C)n1 | -210% (active) |
| Cc1ccc(S(=O)(=O)NC(=O)Nc2nc(-c3ccc(F)c(F)c3)cs2)cc1 | -61.5% (active) |
| Cc1c(C(N)=O)sc2ncn(CCOc3ccccc3)c(=O)c12 | -66.2% (active) |
| CC1C/C(=N/NC(=O)c2cccs2)CC(C)(C)C1 (stereo unspecified) | -101% (active) |
| COc1ccc(-c2csc(NC(=O)COC(=O)c3ccc(Br)o3)n2)cc1 | -106% (active) |

| SMILES | activity score |
| --- | --- |
| CCOC(=O)c1ccc2c(c1)nc(C)n2CC | -141% (active) |
| Cn1sc(NC(=O)c2ccccc2)nc1=O | -72.7% (active) |
| Cc1ccccc1C(=O)Nc1ccc(N2CCCCCC2)cc1 | -160% (active) |
| CC1CCN(c2ccc(-c3ccc(NC(=O)c4ccco4)cc3)nn2)CC1 | -144% (active) |
| CS(=O)(=O)Nc1ccc(C2=NN(S(C)(=O)=O)C(c3cccs3)C2)cc1 (stereo unspecified) | -69.5% (active) |
| CC(C)(C)c1ccc(/C=C2\SC(=O)N=C2N)cc1 | -78.7% (active) |
| O=C(Cc1ccccc1)NCc1ccc(F)cc1 | -66.4% (active) |
| Cc1nnc(NC(=O)/C=C/c2ccco2)s1 | -101% (active) |
| CCCCc1ccc(NC(=S)N2CCCC(CO)C2)cc1 (stereo unspecified) | -107% (active) |
| CC12CCC(C(=O)N(NC(=O)c3ccccc3O)C1=O)C2(C)C (stereo unspecified) | 67.6% |
| Cc1cccc(NC(=O)/C=C/c2ccc3c(c2)OCO3)n1 | -88% (active) |
| OCCN1CCN(C(=S)c2ccc(-c3ccccc3)cc2)CC1 | 88% |
| COc1ccc(C2Nc3ccccc3C(=O)N2c2ccc(Cl)cc2)cc1Cn1cc([N+](=O)[O-])cn1 (stereo unspecified) | -111% (active) |
| C/C(=C\c1ccco1)CN1CCC(N2CCC(C(=O)N3CCOCC3)CC2)CC1 | -135% (active) |
| O=C(CCc1ccccc1)Nc1cccc(-c2nnc(-c3ccco3)o2)c1 | -74.1% (active) |
| O=C(CSCc1ccccc1)N1CCc2ccccc21 | -92.8% (active) |
| COc1cc2c(cc1/C=C1/NC(=O)N(c3ccccc3)C1=O)OCO2 | -142% (active) |
| CCOC(=O)c1cnc(-n2nc(C)cc2C)nc1NNc1cc(C)nc(-c2ccccc2)n1 | 105% |
| CC(C)(C)c1ccc(C(=O)NCc2ccco2)cc1 | -180% (active) |
| Cc1ccc(Nc2nc(N)nc(CSc3nnc(C)s3)n2)cc1 | -63.8% (active) |
| O=[N+]([O-])c1ccc(O)c(/C=N/Nc2ccccc2[N+](=O)[O-])c1 | -63.1% (active) |
| CC(C)(C)c1ccc(Oc2ccc(N)cc2)cc1 | 112% |

| SMILES | activity score |
| --- | --- |
| CCNc1nc(-c2cc3ccccc3o2)cs1 | -187% (active) |
| CN1CCN(/N=C/c2ccc(-c3ccc([N+](=O)[O-])cc3)o2)CC1 | -128% (active) |
| CCN(CC)CCOc1ccc2c(c1)C(=NNC(=O)c1ccccn1)c1cc(OCCN(CC)CC)ccc1-2 | 109% |
| O=C(Nc1nnc(-c2ccccc2F)s1)c1ccccc1F | -172% (active) |
| Cc1ccc(NC(=O)C2CC2c2ccccc2)cc1 (stereo unspecified) | -65.1% (active) |
| COc1ccc(C(=O)NC2=NCCS2)c(OC)c1 | -111% (active) |
| CCN(CC)C(=O)c1sc2nc(-c3ccccc3)ccc2c1N | -178% (active) |
| Cc1ccc(-n2c(C)cc(/C=C(\C#N)C(=O)NCC3CCCO3)c2C)cc1 (stereo unspecified) | -133% (active) |
| Oc1oc(-c2ccccc2Br)nc1/C=N/c1ccccn1 | -124% (active) |
| O=C(Nc1cccc(-c2nnc(-c3ccccc3)o2)c1)C1CCCO1 (stereo unspecified) | -126% (active) |
| CCC(C)c1ccc(NC(=S)NCc2ccccn2)cc1 (stereo unspecified) | -123% (active) |
| Cc1ccc(NC(=S)NC2CCCC2)cc1 | -65.1% (active) |
| Cc1cccc(NC(=O)COc2ccccc2C)n1 | -109% (active) |
| Cc1ccc(NN=C2C(=O)OC(C)(C)OC2=O)c(C)c1 | -140% (active) |
| O=C(CSc1cccc[n+]1[O-])c1ccc(-c2ccccc2)cc1 | -146% (active) |
| CCOc1ccc(NS(=O)(=O)c2ccc(C)c(C(N)=O)c2)cc1 | -72.9% (active) |
| COc1cc2ccccc2cc1C(=O)Nc1ccccc1C | -118% (active) |
| CN1CCN(NC(=O)Nc2ccc(Br)cc2)CC1 | -64.9% (active) |
